# Compounds without any hit were thinned out: in the full panel of roughly 83,000, 20% have a hit.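 96-well plates, one dose, 48 hours. Percent growth reported; active if below 10.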 Unmarked numbers belong to inactive results. Activity calls are given as the source filed them.
# Columns and labels:
# Assay in all cases: NCI-60 one-dose screen, 48 h (100 = growth as untreated, 0 = no growth, -100 = all killed)
# Details in all cases: 10 µM unless noted
# [1] = system: HCT-15 colon
# [2] = system: HT29 colon
# [3] = system: SNB-75 CNS
# [4] = system: SNB-19 CNS
# [5] = system: U251 CNS
# [6] = system: PC-3 prostate
# [7] = system: SK-MEL-5 melanoma
# [8] = system: UACC-62 melanoma
# [9] = system: LOX IMVI melanoma
# [10] = system: SK-MEL-28 melanoma
SMILES,growth [1],growth [2],growth [3],growth [4],growth [5],growth [6],growth [7],growth [8],growth [9],growth [10]
COc1ccc(-c2cc(-c3ccc(Cl)cc3)c(C#N)c(=O)n2Cc2ccc(C(=O)Nc3ccccc3N)cc2)cc1,68.2%,107%,55.9%,80.2%,88.7%,79.6%,80.9%,49.5%,69.3%,70%
CC1(C)COB(OCC(C)(C)COB2OCC(C)(C)CO2)OC1,108%,110%,107%,110%,98.2%,94.2%,93.2%,106%,96%,113%
O=C(CSC(=S)n1cnnc1)NC(=O)c1ccccc1,107%,104%,95%,109%,116%,102%,109%,110%,97%,113%
O=c1[nH]c(Cc2nc3ccccc3s2)nc2cc(Br)ccc12,61.7%,43.7%,82.1%,82.2%,81.9%,60.9%,80.6%,2.81% (active),27.8%,55.1%
N#Cc1nc(-c2ccc(Cl)cc2)oc1S(=O)(=O)N1CCN(c2ccc(F)cc2)CC1,54.3%,88.5%,94.2%,96.4%,94.6%,96.4%,96%,100%,29.3%,104%
CC(C)c1ccc(C(=O)Nc2nc3ccc(O)c(CN(C)C)c3s2)cc1,20%,23.8%,107%,97.9%,69.1%,83%,74.4%,66%,28.1%,96.1%
Cn1ccnc1C(=O)/C=C/c1ccc(C(=O)Nc2ccc(Cl)cc2)cc1,-13.2% (active),2.78% (active),-3.04% (active),-3% (active),-50.1% (active),-6.8% (active),32.3%,16.6%,-84.8% (active),62.4%
COc1ccc(NC(=O)c2sc3nc(C)c(C(=O)/C=C/c4ccccc4)cc3c2N)cc1,0.101% (active),0.196% (active),12.2%,10.6%,1.8% (active),52.6%,74.3%,51.8%,-74.7% (active),85.7%
COC1=CC(c2ccc[nH]2)=N/C1=C\c1[nH]c(C)c(C)c1CCC(=O)OCc1ccccc1,-32.2% (active),5.68% (active),-2.99% (active),21%,-40.4% (active),-27.2% (active),-89.2% (active),-54.7% (active),-62.9% (active),-32.6% (active)
C[C@@H](CO)[C@@H]1CCC=C2CC[C@]3(C)[C@H](CC[C@@H]4[C@@]5(C)CCCNC(C)(C)[C@@H]5CC[C@]43C)[C@H]21,-5.42% (active),1.93% (active),92.3%,88.4%,18.8%,47.1%,72.2%,80.3%,-52.2% (active),70.5%
CC/C(=C(/c1ccc(Cl)cc1)c1ccc(OCCN(C)C)cc1)c1ccc(Cl)cc1,32.2%,22.4%,61.9%,78.4%,37.8%,71.4%,86.4%,96.3%,65.3%,90.3%
O=C(Nc1ccc(Oc2cccc(Cl)c2)c(Cl)c1)c1cccnc1,36.8%,8.57% (active),-23.2% (active),41.3%,23.9%,14.9%,14.5%,37.6%,51.7%,63.8%
CN1CCc2nc3sc(C(N)=O)c(N)c3c(-c3cccs3)c2C1,33%,42.6%,25.2%,37.9%,27.4%,32.5%,-58.7% (active),19.5%,7.95% (active),5.5% (active)
CSc1nc2ccccc2cc1/C=[N+](\[O-])c1ccccc1,18.7%,80.2%,67.3%,72.9%,46.2%,40.9%,52.5%,51.5%,38.1%,93.8%
CCCC/C=C/[C@@H]1C[C@H]1CCO,97.7%,97.2%,90.3%,96.3%,101%,95.5%,99.3%,92.4%,98.2%,98.1%
CCCCCN1C(=O)/C(=c2\sc3n(c2=O)C2C(NN=3)N(CC)C(=O)N2CC)c2ccccc21 (stereo not given),1.05% (active),-57.1% (active),-51.5% (active),-1.3% (active),-83.4% (active),-20.2% (active),16.8%,10.7%,-43.5% (active),19.2%
CCOC(=O)c1c(C(=O)c2cn(C)c3ccc(Br)cc23)c(-c2cn(C)c3ccc(Br)cc23)n(NC(=O)OC(C)(C)C)c1C,89% [100 µM],90.5% [100 µM],-27.3% [100 µM] (active),50.8% [100 µM],60.7% [100 µM],61.8% [100 µM],90.6% [100 µM],65.7% [100 µM],78% [100 µM],107% [100 µM]
Cc1cc(C(=O)O)c(C)n1-c1cccc(C(=O)O)c1,9.52% (active),28.4%,121%,87%,64.2%,98.4%,95.8%,85.1%,65%,102%
CCCCNC(=O)Oc1ccc(/C(=C(/C)Cc2ccc(OC)cc2)c2ccc(OCCN3CCCC3)cc2)cc1,13.5%,-11.3% (active),70%,79.3%,41.3%,60.7%,47%,45.4%,-66.9% (active),-0.368% (active)
COc1ccc(/C=C/C(=O)c2cccc(OCCCCOc3cccc(C(=O)/C=C/c4ccc(OC)c(OC)c4)c3)c2)cc1OC,80.9%,92%,67.8%,81.6%,84.8%,67%,9.83% (active),57.7%,61.7%,86%
Cc1cc(=O)n(C(=O)Nc2ccccc2Cl)c2cc(O)ccc12,107%,108%,93.7%,97%,98.6%,93.6%,101%,101%,99.1%,107%
COc1c(B(O)O)cccc1-c1nc2c(F)cc3[nH]ncc3c2c2c1CCCC2,0.465% (active),6.27% (active),-87.8% (active),6.94% (active),13.6%,13.8%,-26.3% (active),2.47% (active),-35.2% (active),2.91% (active)
COc1ccc(-c2noc(C(=O)O)c2-c2cc(OC)c(OC)c(OC)c2)cc1,30.4%,4.82% (active),-3.43% (active),31.6%,24.6%,26.3%,13%,24.2%,35.2%,65.3%
CCOC(=O)n1ccn(C)c1=S,104%,96.2%,104%,110%,100%,91%,109%,108%,105%,108%
N#Cc1ccc2c(c1)C(=O)c1c-2n(CCCN)c(=O)c2cc([N+](=O)[O-])ccc12,-90.8% (active),-100% (active),-100% (active),-85.1% (active),-100% (active),-74.4% (active),-100% (active),-100% (active),-100% (active),-100% (active)
N#Cc1c(-c2ccc(Cl)cc2)nc(NN2C(=O)c3ccccc3C2=O)nc1N1CCOCC1,112%,108%,84.6%,94.1%,106%,110%,101%,101%,102%,117%

# — PubChem BioAssay (NCI)
